# Test results: publication PMC5700166
# Experiments:
# Assay in all cases: protein-binding microarray (PBM); PBM: ~300 nM protein, 6 mM HEPES pH 7.8, 80 mM KCl, 0.5 mM EDTA, 0.5 mM EGTA, 6% glycerol, 35 ng/ul poly-dIdC, 1% milk, 1 h, room temperature; Ap Aiptasia and Nv Nematostella (sea anemones) / Co Capsaspora / Aq Amphimedon (sponge) / Dm Drosophila / Hu human; RHD is the Rel homology domain; high values mean tight binding
# Settings in all cases: dsDNA, one strand shown
# GST-Ap-NF-kB RHD = biological target: T1, GST-Ap-NF-kB RHD (Exaiptasia pallida (Aiptasia), UniProt A0A913YAJ5 2-422)
# T1 sequence: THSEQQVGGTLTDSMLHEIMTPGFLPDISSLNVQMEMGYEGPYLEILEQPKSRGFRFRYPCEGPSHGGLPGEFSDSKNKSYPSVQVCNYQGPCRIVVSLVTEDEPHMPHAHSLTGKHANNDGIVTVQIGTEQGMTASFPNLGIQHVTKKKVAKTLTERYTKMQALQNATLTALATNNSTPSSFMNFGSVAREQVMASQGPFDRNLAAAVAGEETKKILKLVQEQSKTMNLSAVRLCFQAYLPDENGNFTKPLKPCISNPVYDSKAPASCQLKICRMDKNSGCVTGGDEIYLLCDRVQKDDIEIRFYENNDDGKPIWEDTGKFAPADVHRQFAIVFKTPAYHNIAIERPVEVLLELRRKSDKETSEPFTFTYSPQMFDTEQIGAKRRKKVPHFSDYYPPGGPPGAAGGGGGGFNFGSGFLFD
# [1] = biological target: T2, GST-Nv-NF-kB (Cys allele) (Nematostella vectensis, UniProt E5G601 2-411)
# T2 sequence: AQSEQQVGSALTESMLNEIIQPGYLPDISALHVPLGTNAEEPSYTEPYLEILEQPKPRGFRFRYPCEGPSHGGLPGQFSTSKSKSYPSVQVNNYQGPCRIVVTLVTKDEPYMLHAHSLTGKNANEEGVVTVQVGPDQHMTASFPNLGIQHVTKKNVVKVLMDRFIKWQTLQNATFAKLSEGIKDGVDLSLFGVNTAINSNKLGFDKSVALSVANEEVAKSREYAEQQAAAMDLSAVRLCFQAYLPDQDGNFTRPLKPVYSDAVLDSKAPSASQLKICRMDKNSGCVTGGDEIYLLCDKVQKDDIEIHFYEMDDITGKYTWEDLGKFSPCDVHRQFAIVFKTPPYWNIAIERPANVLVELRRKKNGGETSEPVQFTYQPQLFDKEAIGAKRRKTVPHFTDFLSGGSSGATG
# GST-Co-NF-kB = biological target: T3, GST-Co-NF-kB (Capsaspora owczarzaki, UniProt F1ARL5 200-546)
# T3 sequence: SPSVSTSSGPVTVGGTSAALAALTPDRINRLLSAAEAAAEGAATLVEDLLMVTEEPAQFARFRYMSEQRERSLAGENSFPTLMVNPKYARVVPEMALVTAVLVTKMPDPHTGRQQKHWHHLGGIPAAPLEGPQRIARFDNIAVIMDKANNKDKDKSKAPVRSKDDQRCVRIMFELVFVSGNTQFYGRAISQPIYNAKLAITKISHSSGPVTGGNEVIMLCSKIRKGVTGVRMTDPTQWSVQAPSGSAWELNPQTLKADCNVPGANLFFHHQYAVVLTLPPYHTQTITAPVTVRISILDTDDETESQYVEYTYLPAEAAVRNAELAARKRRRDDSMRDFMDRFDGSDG
# GST-Dm-Relish = biological target: T4, GST-Dm-Relish (Drosophila melanogaster, UniProt Q94527 99-473)
# T4 sequence: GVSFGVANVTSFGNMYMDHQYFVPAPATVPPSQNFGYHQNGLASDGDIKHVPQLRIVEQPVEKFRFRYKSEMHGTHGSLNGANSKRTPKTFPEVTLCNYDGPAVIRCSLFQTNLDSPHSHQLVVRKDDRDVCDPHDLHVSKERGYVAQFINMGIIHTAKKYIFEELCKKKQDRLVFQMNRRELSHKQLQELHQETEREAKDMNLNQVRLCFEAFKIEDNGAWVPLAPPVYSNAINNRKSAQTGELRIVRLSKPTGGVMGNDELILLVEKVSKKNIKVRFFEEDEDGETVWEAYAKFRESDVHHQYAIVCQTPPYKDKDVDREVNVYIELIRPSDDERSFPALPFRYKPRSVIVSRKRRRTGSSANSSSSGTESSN
# GST-Aq-NF-kB = biological target: T5, GST-Aq-NF-kB (Amphimedon queenslandica, UniProt A9Y5G7 2-389)
# T5 sequence: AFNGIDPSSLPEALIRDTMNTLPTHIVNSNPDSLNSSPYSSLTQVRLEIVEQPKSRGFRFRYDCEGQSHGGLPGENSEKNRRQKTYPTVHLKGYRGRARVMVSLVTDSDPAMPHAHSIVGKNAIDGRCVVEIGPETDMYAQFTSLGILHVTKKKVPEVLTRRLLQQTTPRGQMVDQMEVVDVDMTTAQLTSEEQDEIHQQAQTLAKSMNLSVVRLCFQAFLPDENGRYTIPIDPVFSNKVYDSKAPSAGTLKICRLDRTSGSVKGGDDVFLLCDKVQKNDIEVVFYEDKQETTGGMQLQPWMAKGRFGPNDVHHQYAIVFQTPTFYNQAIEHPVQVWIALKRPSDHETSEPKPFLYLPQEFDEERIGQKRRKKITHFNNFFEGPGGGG
# GST-Hu-p50 = GST-Hu-p50 (Homo sapiens, UniProt P19838 7-356)
# GST-Hu-p50, sequence (P19838 7-356): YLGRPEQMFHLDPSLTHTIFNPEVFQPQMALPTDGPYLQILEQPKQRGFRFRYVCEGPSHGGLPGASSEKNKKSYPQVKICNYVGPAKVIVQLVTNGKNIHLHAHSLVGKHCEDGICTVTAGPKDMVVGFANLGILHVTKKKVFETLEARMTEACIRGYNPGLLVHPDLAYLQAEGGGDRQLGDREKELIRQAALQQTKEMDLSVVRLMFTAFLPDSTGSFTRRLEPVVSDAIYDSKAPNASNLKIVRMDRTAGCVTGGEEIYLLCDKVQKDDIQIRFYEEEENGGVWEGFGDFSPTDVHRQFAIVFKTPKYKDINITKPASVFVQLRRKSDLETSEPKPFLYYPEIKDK
Sequence,binding signal (GST-Ap-NF-kB RHD) [z-score],binding signal [1] [z-score],binding signal (GST-Co-NF-kB) [z-score],binding signal (GST-Dm-Relish) [z-score],binding signal (GST-Aq-NF-kB) [z-score],binding signal (GST-Hu-p50) [z-score]
CCGATTAACATCAAATTTACCCCTGATGTTAATCGGGTCTTGATTCGCTTGACGCTGCTG,3.29,3.57,8.25,3.85,4.53,4.09
CCGATTAACATCAGGAACCCCCCTGATGTTAATCGGGTCTTGATTCGCTTGACGCTGCTG,8.98,6.2,3.38,9.74,7.32,5.86
CCGATTAACATCAGGAAAGCCCCTGATGTTAATCGGGTCTTGATTCGCTTGACGCTGCTG,7.03,9.89,1.05,8.43,9.59,6.88
CCGATTAACATCAACACTCCCCCTGATGTTAATCGGGTCTTGATTCGCTTGACGCTGCTG,5.32,4.24,5.26,2.43,4.25,5.34
CCGATTAACATCAGGGCACCCCCTGATGTTAATCGGGTCTTGATTCGCTTGACGCTGCTG,6.14,4.52,2.4,8.28,7.23,4.75
CCGATTAACATCAAGGGGGGAACTGATGTTAATCGGGTCTTGATTCGCTTGACGCTGCTG,6.46,5.69,7.52,3.7,5.19,5.52
CCGATTAACATCAACTATCCCCCTGATGTTAATCGGGTCTTGATTCGCTTGACGCTGCTG,5.83,4.03,6.08,2.98,4.04,4.09
CCGATTAACATCAAAAGCCCCCATGATGTTAATCGGGTCTTGATTCGCTTGACGCTGCTG,5.8,6.19,2.08,6.91,6.49,6.29
CCGATTAACATCAAAATCACCCCTGATGTTAATCGGGTCTTGATTCGCTTGACGCTGCTG,4.66,2.97,5.02,5.22,3.41,4.39
CCGATTAACATCAGGGGGAACAATGATGTTAATCGGGTCTTGATTCGCTTGACGCTGCTG,5.8,5.75,9.17,3.62,4.61,5.11
CCGATTAACATCAGGCATCCCCCTGATGTTAATCGGGTCTTGATTCGCTTGACGCTGCTG,6.28,5.13,3.74,6.22,6.35,5.3
CCGATTAACATCAAAGAGCCCCCTGATGTTAATCGGGTCTTGATTCGCTTGACGCTGCTG,4.73,4.16,1.68,3.94,5.01,4.43
CCGATTAACATCAAAATACCCCTTGATGTTAATCGGGTCTTGATTCGCTTGACGCTGCTG,6.2,6.38,4.02,5.65,6.58,6.17
CCGATTAACATCACACTCCCCCCTGATGTTAATCGGGTCTTGATTCGCTTGACGCTGCTG,5.44,4.08,6.07,3.37,3.93,5.38
CCGATTAACATCAGGGCTCCCCCTGATGTTAATCGGGTCTTGATTCGCTTGACGCTGCTG,7.08,5.82,4.76,7.28,8.12,5.6
CCGATTAACATCAAAAAGCCCCGTGATGTTAATCGGGTCTTGATTCGCTTGACGCTGCTG,6.52,8.2,1.43,8.47,7.21,6.06
CCGATTAACATCAGATCCCCCCCTGATGTTAATCGGGTCTTGATTCGCTTGACGCTGCTG,8.16,5.56,6.72,5.21,5.39,5.36
CCGATTAACATCAGAAGTCCCCCTGATGTTAATCGGGTCTTGATTCGCTTGACGCTGCTG,7.95,7.32,5.95,7.74,6.54,6.36
